Source: PubChem BioAssay (NCI)
Compounds without any hit were thinned out: in the full panel of roughly 83,000, 20% have a hit.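 Interpretation: 100, growth as untreated; towards 0, rising growth inhibition; 0, no net growth; 0 to -100, cell death. Compounds scoring below 10 were considered active.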 The source made the active and inactive calls.

Legend:
Assay in all cases: NCI-60 one-dose screen, 48 h (100 = growth as untreated, 0 = no growth, -100 = all killed)
Conditions in all cases: 10 µM unless noted
DU-145 prostate = system: DU-145 prostate
K-562 leukemia = system: K-562 leukemia
MALME-3M melanoma = system: MALME-3M melanoma
MDA-MB-231 breast = system: MDA-MB-231 breast
RXF 393 renal = system: RXF 393 renal
SF-268 CNS = system: SF-268 CNS
SF-295 CNS = system: SF-295 CNS
SF-539 CNS = system: SF-539 CNS
UACC-257 melanoma = system: UACC-257 melanoma
M14 melanoma = system: M14 melanoma
HCT-15 colon = system: HCT-15 colon
HT29 colon = system: HT29 colon
SNB-75 CNS = system: SNB-75 CNS
SNB-19 CNS = system: SNB-19 CNS
U251 CNS = system: U251 CNS
PC-3 prostate = system: PC-3 prostate
SK-MEL-5 melanoma = system: SK-MEL-5 melanoma
UACC-62 melanoma = system: UACC-62 melanoma
LOX IMVI melanoma = system: LOX IMVI melanoma
SK-MEL-28 melanoma = system: SK-MEL-28 melanoma

Measured: growth

O=C1Nc2ccccc2/C1=C\c1c[nH]c2ccc(Br)cc12
inactive: DU-145 prostate 89.7% | K-562 leukemia 74.2% | MALME-3M melanoma 89.8% | MDA-MB-231 breast 67% | RXF 393 renal 25.4% | SF-268 CNS 62.2% | SF-295 CNS 109% | SF-539 CNS 83.1% | UACC-257 melanoma 80.1% | M14 melanoma 84.5% | HCT-15 colon 48.7% | HT29 colon 86.7% | SNB-75 CNS 56.1% | SNB-19 CNS 88.6% | U251 CNS 85% | PC-3 prostate 70.8% | SK-MEL-5 melanoma 35.4% | UACC-62 melanoma 80.1% | LOX IMVI melanoma 50.6% | SK-MEL-28 melanoma 72.7%

O=C(C1=Cc2cc3ccccc3n2Cc2cnnn21)c1ccc(O)cc1
inactive: DU-145 prostate 89.9% | K-562 leukemia 11% | MALME-3M melanoma 57.8% | MDA-MB-231 breast 75.5% | RXF 393 renal 59% | SF-268 CNS 71.9% | SF-295 CNS 56.9% | SF-539 CNS 61.5% | UACC-257 melanoma 84% | M14 melanoma 24.9% | HCT-15 colon 37.3% | HT29 colon 27.3% | SNB-75 CNS 31% | SNB-19 CNS 63.2% | U251 CNS 53.5% | PC-3 prostate 62.4% | SK-MEL-5 melanoma 54.2% | UACC-62 melanoma 32.9% | LOX IMVI melanoma 50.6% | SK-MEL-28 melanoma 66.8%

COc1cc(-c2nc3cc(Cl)c(Cl)cc3[nH]2)ccc1OCC(=O)N=Nc1c(O)[nH]c2ccc(Cl)cc12
active: DU-145 prostate 6.51% | K-562 leukemia -11.7% | MALME-3M melanoma -16.4% | MDA-MB-231 breast -43.8% | RXF 393 renal -6.73% | SF-268 CNS -24.5% | SF-295 CNS -18% | SF-539 CNS -36% | UACC-257 melanoma 7.43% | M14 melanoma -35.8% | HT29 colon 9.24% | SNB-75 CNS 6.76% | SNB-19 CNS 9.74% | U251 CNS -89.4% | PC-3 prostate 0.522% | SK-MEL-5 melanoma -62.9% | UACC-62 melanoma -11.7% | LOX IMVI melanoma -83.5% | SK-MEL-28 melanoma -2.83%
inactive: HCT-15 colon 58.4%

O=c1cc(-c2ccccc2)[nH]c2ncc(-c3ccc(F)cc3)n12
inactive: DU-145 prostate 94.6% | K-562 leukemia 18.5% | MALME-3M melanoma 77.8% | MDA-MB-231 breast 62% | RXF 393 renal 72.3% | SF-268 CNS 80.6% | SF-295 CNS 46% | SF-539 CNS 73.8% | UACC-257 melanoma 83.1% | M14 melanoma 50.4% | HCT-15 colon 37.7% | HT29 colon 40.6% | SNB-75 CNS 68.3% | SNB-19 CNS 68.3% | U251 CNS 56% | PC-3 prostate 56.7% | SK-MEL-5 melanoma 54.9% | UACC-62 melanoma 36.6% | LOX IMVI melanoma 65.9% | SK-MEL-28 melanoma 73.4%

NC(=O)c1c(NC(=O)c2cccc(C(F)(F)F)c2)sc2c1CCC(=O)C2
inactive: DU-145 prostate 29.2% | SF-268 CNS 19% | SNB-19 CNS 11.6% | SK-MEL-28 melanoma 20.7%
active: K-562 leukemia -2.81% | MALME-3M melanoma -41% | MDA-MB-231 breast -45.5% | RXF 393 renal -5.44% | SF-295 CNS -12.9% | SF-539 CNS -78.1% | UACC-257 melanoma -6.24% | M14 melanoma -54% | HCT-15 colon -21.2% | HT29 colon 3.32% | SNB-75 CNS -75.9% | U251 CNS 7.56% | PC-3 prostate -29.8% | SK-MEL-5 melanoma -56.3% | UACC-62 melanoma -45.4% | LOX IMVI melanoma 5.08%

CNC1=C([N+](=O)[O-])C(c2ccc(OC)cc2)C(C#N)=C(c2cccs2)O1 (stereo not given)
inactive: DU-145 prostate 113% | K-562 leukemia 105% | MALME-3M melanoma 98.6% | MDA-MB-231 breast 99.5% | RXF 393 renal 121% | SF-268 CNS 101% | SF-295 CNS 101% | SF-539 CNS 100% | UACC-257 melanoma 106% | M14 melanoma 103% | HCT-15 colon 108% | HT29 colon 118% | SNB-75 CNS 95.5% | SNB-19 CNS 105% | U251 CNS 101% | PC-3 prostate 101% | SK-MEL-5 melanoma 100% | UACC-62 melanoma 101% | LOX IMVI melanoma 95.3% | SK-MEL-28 melanoma 122%

CN1CCN(CCOc2ccc(-c3cnc4c(-c5cccc(F)c5F)cnn4c3)cc2)CC1
inactive: MDA-MB-231 breast 85% | RXF 393 renal 97% | SF-268 CNS 25.3% | SNB-75 CNS 115% | PC-3 prostate 90.5%
active: DU-145 prostate 8.58% | K-562 leukemia -31.3% | MALME-3M melanoma -44% | SF-295 CNS -3.66% | SF-539 CNS -72.5% | UACC-257 melanoma -19.1% | M14 melanoma -78.9% | HCT-15 colon -8.62% | HT29 colon -46.1% | SNB-19 CNS 8.04% | U251 CNS -32.4% | SK-MEL-5 melanoma -32.4% | UACC-62 melanoma -36.1% | LOX IMVI melanoma -95.8% | SK-MEL-28 melanoma -18.7%

COc1ccc(C2CC(c3cc(OC)c(OC)c(OC)c3)=NO2)cc1OCCCCOc1cc2c(cc1OC)C(=O)N1CCC[C@H]1C=N2 (stereo not given in full)
active: MALME-3M melanoma -43.1% | RXF 393 renal -67.1% | SF-295 CNS 2.46% | SF-539 CNS -39% | M14 melanoma -16.2% | HT29 colon -13.9% | SNB-75 CNS -14.2% | U251 CNS 4.05% | SK-MEL-5 melanoma -79.6% | UACC-62 melanoma -67.8% | LOX IMVI melanoma -39.7% | SK-MEL-28 melanoma -23.1%
inactive: DU-145 prostate 13.4% | K-562 leukemia 34.8% | MDA-MB-231 breast 11.7% | SF-268 CNS 16.7% | UACC-257 melanoma 24.6% | HCT-15 colon 39.8% | SNB-19 CNS 16.5% | PC-3 prostate 45.8%

CCN1CCN(CCNc2nccc(-c3c(-c4ccc(F)c(OC)c4)nc4sccn34)n2)S1(=O)=O
inactive: DU-145 prostate 84.1% | K-562 leukemia 54.4% | MDA-MB-231 breast 50.8% | RXF 393 renal 45% | SF-268 CNS 79% | SF-295 CNS 90.5% | SF-539 CNS 99.1% | UACC-257 melanoma 30.7% | M14 melanoma 20.7% | HCT-15 colon 94.6% | HT29 colon 73.1% | SNB-75 CNS 74% | SNB-19 CNS 93% | U251 CNS 76.8% | PC-3 prostate 74.1% | SK-MEL-5 melanoma 41.4% | UACC-62 melanoma 15.5% | LOX IMVI melanoma 40.3% | SK-MEL-28 melanoma 27.2%
active: MALME-3M melanoma -7.64%

C#CC#CC#CC#CC#CC#CC#CC#CCC1OC[C@H](COC(=O)O[C@@H](C(=O)O[C@H]2C[C@@]3(O)[C@@H](OC(=O)c4ccccc4)[C@@H]4[C@]5(OC(C)=O)CO[C@@H]5C[C@H](O)[C@@]4(C)C(=O)[C@H](OC(C)=O)C(=C2C)C3(C)C)[C@@H](NC(=O)c2ccccc2)c2ccccc2)O1 (stereo not given in full)
active: RXF 393 renal -2.06% | SF-539 CNS 8.47% | M14 melanoma 1.84% | HT29 colon 7.52% | SNB-75 CNS 7.72%
inactive: DU-145 prostate 17.3% | K-562 leukemia 15.5% | MALME-3M melanoma 47.2% | MDA-MB-231 breast 35.3% | SF-268 CNS 45.9% | SF-295 CNS 15.2% | UACC-257 melanoma 64.9% | HCT-15 colon 88% | SNB-19 CNS 27.9% | U251 CNS 26.2% | PC-3 prostate 23.2% | SK-MEL-5 melanoma 31.6% | UACC-62 melanoma 28.3% | LOX IMVI melanoma 29.6% | SK-MEL-28 melanoma 53.6%

COc1cc(/C=C2\CN(S(=O)(=O)c3ccccc3)C/C(=C\c3cc(CN4CCCCC4)c(O)c(OC)c3)C2=O)cc(CN2CCCCC2)c1O
active: DU-145 prostate -93% | K-562 leukemia -9.62% | MALME-3M melanoma -77.6% | MDA-MB-231 breast -67.8% | RXF 393 renal -88.3% | SF-268 CNS -20.7% | SF-539 CNS -84.6% | M14 melanoma -75.2% | HCT-15 colon -73.8% | HT29 colon -66.7% | SNB-75 CNS -91.7% | SNB-19 CNS -30.1% | U251 CNS -76.7% | PC-3 prostate -36.3% | SK-MEL-5 melanoma -94.8% | LOX IMVI melanoma -87% | SK-MEL-28 melanoma -90.3%
inactive: SF-295 CNS 76.5% | UACC-257 melanoma 83.8% | UACC-62 melanoma 71%

Cc1ccc2c(=O)cc(C(=O)Nc3sc4c(c3C(=O)NCc3cccnc3)CCCC4)oc2c1C
inactive: DU-145 prostate 103% | K-562 leukemia 96.4% | MALME-3M melanoma 99.9% | MDA-MB-231 breast 96.9% | RXF 393 renal 116% | SF-268 CNS 93.2% | SF-295 CNS 102% | SF-539 CNS 98.1% | UACC-257 melanoma 104% | M14 melanoma 104% | HCT-15 colon 103% | HT29 colon 109% | SNB-75 CNS 91.7% | SNB-19 CNS 96.1% | U251 CNS 104% | PC-3 prostate 99.2% | SK-MEL-5 melanoma 99.7% | UACC-62 melanoma 96.6% | LOX IMVI melanoma 93.1% | SK-MEL-28 melanoma 104%

c1ccc2c(c1)CCCc1nnc3nc4ccccc4n3c1-2
inactive: DU-145 prostate 39.9% | K-562 leukemia 31.4% | MALME-3M melanoma 53.5% | MDA-MB-231 breast 38.5% | RXF 393 renal 46.7% | SF-268 CNS 44.5% | SF-295 CNS 30.7% | SF-539 CNS 69.5% | UACC-257 melanoma 37.6% | M14 melanoma 28.3% | HCT-15 colon 40.2% | HT29 colon 31.4% | SNB-75 CNS 45.4% | SNB-19 CNS 56.5% | U251 CNS 38.5% | PC-3 prostate 37.1% | SK-MEL-5 melanoma 56.5% | UACC-62 melanoma 57.7% | LOX IMVI melanoma 33.7% | SK-MEL-28 melanoma 83.7%

COc1cc(OC)c(C(=O)C(CN(C)C)CN(C)C)cc1OC
active: K-562 leukemia -42.3% | MALME-3M melanoma -87.8% | MDA-MB-231 breast -59.7% | RXF 393 renal -75% | UACC-257 melanoma 8.98% | M14 melanoma -31.6% | HCT-15 colon -52.4% | HT29 colon 2.66% | LOX IMVI melanoma -68.8%
inactive: DU-145 prostate 87.3% | SF-268 CNS 99.1% | SF-295 CNS 101% | SF-539 CNS 67.7% | SNB-75 CNS 91.4% | SNB-19 CNS 102% | U251 CNS 101% | PC-3 prostate 94.5% | SK-MEL-5 melanoma 101% | UACC-62 melanoma 19.2% | SK-MEL-28 melanoma 21.8%
